# Reference: ChEMBL document CHEMBL4513146, “CO-ADD screening of Karazin Kharkiv National University (Ukraine) compounds”
# Entries with a potency or affinity are not part of this list.
# Tests used:
# Klebsiella pneumoniae = settings: Concentration 32 ug.mL-1;; ASSAY_TEST Inhibition of Bacterial Growth; detection method Absorption (OD600); MEDIA CAMHB; plate type 384well; NBS; CORNING #3640; time 18 hr
# Candida albicans = settings: Concentration 32 ug.mL-1; ASSAY_TEST Inhibition of Fungal Growth; detection method Absorption (OD530)
# Cryptococcus neoformans = settings: Concentration 32 ug.mL-1; ASSAY_TEST Inhibition of Fungal Growth; detection method Resazurin; Absorption (OD600-OD570); plate type 384well; NBS; CORNING #3640
SMILES,Inhibition (Klebsiella pneumoniae),Inhibition (Candida albicans),Inhibition (Cryptococcus neoformans)
CCC(Sc1nnc2c(=O)n(-c3ccc(C)c(C)c3)ccn12)C(=O)Nc1cc(OC)ccc1OC (stereo not given),5.57%,2.66%,-6.72%
Cc1nnc2ccc(S(=O)(=O)N(Cc3ccccc3F)c3ccc(F)c(F)c3)cn12,9.72%,2.36%,-9.63%
CCc1nnc2c(SCC(=O)Nc3c(C)cc(C)cc3C)nc3ccccc3n12,8.2%,1.5%,-17.04%
Cc1ccc(CNC(=O)Cn2nc3ccc(SC4CCCCC4)nn3c2=O)cc1,11.36%,13.29%,-15.57%
Cc1ccc(NC(=O)CSc2nnc3c(=O)n(-c4ccccc4)ccn23)c(C)c1,-2.79%,2.18%,-11.34%
CCOc1ccc(-n2ccn3c(SCC(=O)Nc4cc(OC)cc(OC)c4)nnc3c2=O)cc1,3.96%,2.98%,-7.81%
O=C(CSc1nnc2c3cc(-c4ccccc4)nn3ccn12)Nc1cccc(Br)c1,14.04%,3.21%,-28.34%
CC(C)CCNC(=O)Cn1nc2n(Cc3cccs3)c(=O)c3sccc3n2c1=O,6.63%,-0.58%,-17.23%
O=C(Cn1nc2c(Sc3ccccc3)nccn2c1=O)Nc1ccc2c(c1)OCCO2,12.02%,-0.06%,-3.83%
Cc1ccc(C)c(CN(c2cccc(Cl)c2)S(=O)(=O)c2cccn3c(C)nnc23)c1,5.81%,2.43%,-8.33%
